Experimental data: ChEMBL document CHEMBL3433997, “St. Jude Leishmania screening dataset” (2016)

Key:
Type in all cases: functional
[1] = target: Solute carrier family 2, facilitated glucose transporter member 1 (Homo sapiens) (UniProt P11166); test: ST_JUDE_LEISH: Cytotoxicity at 2uM final concentration against transgenic Leishmania Mexicana promastigotes LmGLUT1 that are glucose transport deficient and complemented with the human glucose transporter GLUT1. Activity is measured by DNA content using SYBR green in vitro
Solute carrier family 2, facilitated glucose transporter member 1 (Homo sapiens), sequence (P11166 whole entry): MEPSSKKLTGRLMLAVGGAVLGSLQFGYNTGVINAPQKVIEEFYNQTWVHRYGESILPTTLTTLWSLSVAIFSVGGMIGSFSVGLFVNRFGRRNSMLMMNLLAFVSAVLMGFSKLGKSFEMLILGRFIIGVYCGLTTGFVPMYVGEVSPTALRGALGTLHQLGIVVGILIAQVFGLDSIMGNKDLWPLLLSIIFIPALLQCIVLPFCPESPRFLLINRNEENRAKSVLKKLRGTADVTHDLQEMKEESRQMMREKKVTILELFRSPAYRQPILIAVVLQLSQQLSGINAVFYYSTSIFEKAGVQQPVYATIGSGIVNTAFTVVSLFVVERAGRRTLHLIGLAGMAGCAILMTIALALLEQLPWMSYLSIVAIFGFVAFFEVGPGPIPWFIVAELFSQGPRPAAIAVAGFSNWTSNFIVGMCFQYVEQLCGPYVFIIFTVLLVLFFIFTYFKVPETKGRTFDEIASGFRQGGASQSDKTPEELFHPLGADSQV

[2] = target: Hexose transporter 1 (Plasmodium falciparum) (UniProt O97467); test: ST_JUDE_LEISH: Cytotoxicity at 2uM final concentration against transgenic Leishmania Mexicana promastigotes LmPfHT that are glucose transport deficient and complemented with the Plasmodium falciparum hexose transporter. Activity is measured by DNA content using SYBR green in vitro
[3] = target: Glucose transporter (Leishmania mexicana) (UniProt O61059); test: ST_JUDE_LEISH: Cytotoxicity at 2uM final concentration against transgenic Leishmania Mexicana promastigotes LmGT2 that are glucose transport deficient and complemented with the L. Mexicana glucose transporter 2. Activity is measured by DNA content using SYBR green in vitro

Compound: O=C(/C=C/c1ccc(Cl)c(Cl)c1)NCCCCCCN1CCCN(C(=O)Nc2ccc(F)c(Cl)c2)CC1
- inhibition [1]: 3.61%
- inhibition [2]: 2.44%
- inhibition [3]: 2.6%

Compound: CCc1c(C)c(C#N)c2nc3ccccc3n2c1NCc1ccco1
- inhibition [1]: 4.43%
- inhibition [2]: 4.23%
- inhibition [3]: 2.13%

Compound: FC(F)(F)Oc1cccc(CNc2noc(-c3sccc3Br)n2)c1
- inhibition [1]: 2.52%
- inhibition [2]: 2.93%
- inhibition [3]: 0.8%

Compound: COc1ccc(Cn2ccc3c4c(N)nc(N)nc4ccc32)cc1
- inhibition [1]: 97.9%
- inhibition [2]: 89.3%
- inhibition [3]: 90.1%

Compound: COc1ccc2nccc([C@@H](O)CN3CCC(NC(=O)c4ccc5nc(-n6cccc6)sc5c4)CC3)c2c1
- inhibition [1]: 6.02%
- inhibition [2]: 5.93%
- inhibition [3]: 4.22%

Compound: CCN(CCCN1CCCCC1)c1cc(C)nc(Nc2ccc(C(C)C)cc2)n1
- inhibition [1]: -0.68%
- inhibition [2]: 1.56%
- inhibition [3]: 2.4%

Compound: O=C(CCCCCNC(=O)c1ccc(O)c(-c2ccc(Cl)c(Cl)c2)c1)NCCN1CCOCC1
- inhibition [1]: 4.35%
- inhibition [2]: 3.57%
- inhibition [3]: 2.65%

Compound: CCCCc1cc(NCc2ccncc2)nc(Nc2cccc(OC)c2)n1
- inhibition [1]: 21.4%
- inhibition [2]: 10.9%
- inhibition [3]: 3.45%

Compound: O=C(N[C@H]1CCN(Cc2ccc(OC3CCN(Cc4ccccc4)CC3)cc2)C1)c1ccc(Cl)c(Cl)c1
- inhibition [1]: -0.36%
- inhibition [2]: -1.3%
- inhibition [3]: -1.06%

Compound: COc1ccc(-c2cnc3ccc(NCc4ccc(S(N)(=O)=O)cc4)nn23)cn1
- inhibition [1]: 4.78%
- inhibition [2]: 4.83%
- inhibition [3]: 5.05%

Compound: COc1cc2ncnc(Nc3ccc(Br)c(Cl)c3)c2cc1OC
- inhibition [1]: 5.07%
- inhibition [2]: 5.81%
- inhibition [3]: 3.09%

Compound: Cc1cccc2nc(-c3ccc(-c4cccc(NC(=O)c5cnccc5C(F)(F)F)c4)cc3)[nH]c12
- inhibition [1]: 11.2%
- inhibition [2]: 10.4%
- inhibition [3]: 8.19%

Compound: O=C(CCCCCCc1ccccc1)Nc1ccc2nc3c(c(NCc4ccccc4)c2c1)CCCC3
- inhibition [1]: -0.24%
- inhibition [2]: 1.39%
- inhibition [3]: -2.98%

Compound: N=C(N)NCC=C(c1ccccc1)c1ccccc1
- inhibition [1]: 8.32%
- inhibition [2]: 5.26%
- inhibition [3]: 6.35%

Compound: O=C(C(=O)c1ccc(Nc2ccnc3cc(-c4ccccn4)ccc23)cc1)c1ccccc1
- inhibition [1]: -1.32%
- inhibition [2]: -0.47%
- inhibition [3]: -2.63%

Compound: CCc1cc(Br)c2c(c1)C(NCCCNc1cc(=O)c3ccccc3[nH]1)CCN2 (configuration not stated)
- inhibition [1]: 3.82%
- inhibition [2]: 2.76%
- inhibition [3]: 5.63%

Compound: N=C(N)c1cccc(OCCCOc2cccc(NC(=O)Nc3ccc([N+](=O)[O-])cc3)c2)c1
- inhibition [1]: 4.46%
- inhibition [2]: 3.16%
- inhibition [3]: 2.32%

Compound: Cc1ccc(CNc2ccc3ncc(-c4cccc(C(=O)NCCN(C)C)c4)n3n2)c(C)c1
- inhibition [1]: 5.82%
- inhibition [2]: 5.31%
- inhibition [3]: 4.49%

Compound: CC1CN(c2cccc3c2nc(-c2cncc(C#N)c2)n3CCNCc2ccccc2)CC(C)O1 (configuration not stated)
- inhibition [1]: 3.09%
- inhibition [2]: 2.38%
- inhibition [3]: 2.56%

Compound: COc1ccccc1-n1ccnc1SCC(=O)Nc1cccc(C(F)(F)F)c1
- inhibition [1]: 3.36%
- inhibition [2]: 1.61%
- inhibition [3]: 2.6%

Compound: CC(=O)Oc1cc(OCc2ccccc2)c(OC(C)=O)c(OCc2ccccc2)c1
- inhibition [1]: 6.3%
- inhibition [2]: 5.31%
- inhibition [3]: -0.19%

Compound: Cc1cc(C(=O)NC2CCN(Cc3ccccc3)CC2)ccc1-c1nc2ccc(C(F)(F)F)cc2[nH]1
- inhibition [1]: 3.67%
- inhibition [2]: 2.1%
- inhibition [3]: 3.25%

Compound: Cc1cc(Nc2nc(Nc3cccc(Cl)c3)nc3ccccc23)n[nH]1
- inhibition [1]: 10.5%
- inhibition [2]: 17.2%
- inhibition [3]: 9.22%

Compound: COCCNCc1ccc(-c2cccc(CNC3CCN(Cc4ccccc4)CC3)c2)cc1
- inhibition [1]: 4%
- inhibition [2]: 3.16%
- inhibition [3]: 4.77%

Compound: Cc1cc(N[C@@H](Cc2ccccc2)C(=O)NC2CCCC2)nc(NCCCOC(C)C)n1
- inhibition [1]: 7.62%
- inhibition [2]: 3.46%
- inhibition [3]: 0.61%

Compound: COc1ccc(-c2cccc(NC(=O)c3ccc(Cl)cc3)c2)cc1CN1CCCN(C)CC1
- inhibition [1]: 7.89%
- inhibition [2]: 8.76%
- inhibition [3]: 7.23%

Compound: O=[N+]([O-])c1ccc(Nc2nc(N/N=C/c3cc(Cl)cc(Cl)c3O)nc(Nc3ccccc3)n2)cc1
- inhibition [1]: 2.04%
- inhibition [2]: 2.61%
- inhibition [3]: 2.65%

Compound: CC(Cc1ccc(C(=O)OC(c2ccccc2)c2ccccc2)cc1)NCC(O)c1ccccc1 (configuration not stated)
- inhibition [1]: 0.9%
- inhibition [2]: 0.98%
- inhibition [3]: -0.61%

Compound: CC(C)c1cccc(OCC2CCN(c3ncc(C(=O)NC4CC4)cc3Cl)CC2)c1
- inhibition [1]: 1.56%
- inhibition [2]: -0.04%
- inhibition [3]: -0.2%

Compound: O=C(Nc1ccc(Cl)cc1)c1ccc(CN2CCCN(Cc3cccc(Cl)c3)CC2)cc1
- inhibition [1]: -0.65%
- inhibition [2]: -1.08%
- inhibition [3]: -0.52%

Compound: Cc1[nH]c(C)c(-c2ccc(Oc3ccc(O)cc3)cc2)c(=O)c1Cl
- inhibition [1]: 3.19%
- inhibition [2]: 1.48%
- inhibition [3]: -5.02%

Compound: Cc1nnsc1C(=O)Nc1cccc(-c2ccc(-c3nc4cc(C(F)(F)F)ccc4[nH]3)cc2)c1
- inhibition [1]: 1.55%
- inhibition [2]: 2.49%
- inhibition [3]: -1.08%

Compound: Cc1cccc(CNc2nccc3[nH]c4ccccc4c23)c1
- inhibition [1]: 4.82%
- inhibition [2]: 4.77%
- inhibition [3]: 1.28%

Compound: Cc1c(CNCCCNc2nc3ccccc3[nH]2)[nH]c2cc(Cl)cc(Cl)c12
- inhibition [1]: 25.5%
- inhibition [2]: 49.4%
- inhibition [3]: 41.6%
